# The supplement of paper PMC11172423
# Tested on: Madurella mycetomatis MM55
# Assay: growth relative to untreated control; higher = less inhibition, active = 20 or less
# Details: 25 µM
# Method: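 Hyphal fragments of M. mycetomatis MM55 or F. senegalensis CBS197.79 in RPMI 1640/MOPS were exposed to each MMV COVID Box or Global Health Priority Box compound at 100 or 25 µM for 7 days at 37 °C. Viability was read with MTS (490 nm, M. mycetomatis) or resazurin (600 nm, F. senegalensis), background-corrected with a medium-only control and expressed as % growth relative to the untreated growth control. Inhibition of more than 80% was taken as growth inhibition.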
row,SMILES,growth
1,COP(=S)(OC)Oc1nc(Cl)c(Cl)cc1Cl,88.5% (inactive)
2,CN(c1cc(NC(=O)c2ccc(F)cc2)ccn1)C1CCN(Cc2cccc(F)c2)CC1,5.69% (active)
3,CC(C)=CC1C(C(=O)OC(C#N)c2cccc(Oc3ccccc3)c2)C1(C)C (stereo not given),83.3% (inactive)
4,O=C(NC(=O)c1ccccc1Cl)Nc1ccc(OC(F)(F)F)cc1,106% (inactive)
5,COC(C)(C)CCCC(C)C/C=C/C(C)=C/C(=O)OC(C)C (stereo not given),47.7% (inactive)
6,CCC(CC)c1cccc(OC(=O)NC)c1.CCCC(C)c1cccc(OC(=O)NC)c1,96.3% (inactive)
7,N#Cc1nn(-c2c(Cl)cc(C(F)(F)F)cc2Cl)c(N)c1S(=O)C(F)(F)F (stereo not given),120% (inactive)
8,CN(C)CCn1c(Nc2cc(Cl)cc(C(F)(F)F)c2)nc2cnc(NC3CCCC3)cc21,39.6% (inactive)
9,C[C@@H]1O[C@@H](O[C@@H]2C=C3CC[C@@H]4[C@H](CC[C@]5(C)[C@@H](c6ccc(=O)oc6)CC[C@]45O)[C@@]3(C)CC2)[C@H](O)[C@H](O)[C@H]1O,93.2% (inactive)
10,CC(COc1ccc(Oc2ccccc2)cc1)Oc1ccccn1 (stereo not given),50.7% (inactive)
11,O=C(NC(=O)c1c(F)cccc1F)Nc1ccc(Cl)cc1,99.6% (inactive)
12,CC(C)(C#N)NC(=O)c1cc(Cl)cc(Cl)c1NC(=O)c1cc(Cl)nn1-c1ncccc1Cl,104% (inactive)
13,CCOCn1c(-c2ccc(Cl)cc2)c(C#N)c(Br)c1C(F)(F)F,30.1% (inactive)
14,CNC(=O)Oc1cccc2c1OC(C)(C)O2,95.6% (inactive)
15,Cc1c(COC(=O)[C@@H]2[C@H](C=C(Cl)C(F)(F)F)C2(C)C)cccc1-c1ccccc1,123% (inactive)
16,CC1(C)CNC(=NN=C(C=Cc2ccc(C(F)(F)F)cc2)C=Cc2ccc(C(F)(F)F)cc2)NC1,104% (inactive)
17,FC(F)(F)c1cc(Cl)cc(Nc2nc3cnc(OC4CCC4)cc3n2[C@@H]2CCNC2)c1,79.6% (inactive)
18,CC[C@H](C)[C@H]1O[C@]2(C=C[C@@H]1C)C[C@@H]1C[C@@H](C/C=C(\C)[C@@H](O[C@H]3C[C@H](OC)[C@@H](O[C@H]4C[C@H](OC)[C@@H](O)[C@H](C)O4)[C@H](C)O3)[C@@H](C)/C=C/C=C3\CO[C@@H]4[C@H](O)C(C)=C[C@@H](C(=O)O1)[C@]34O)O2.CO[C@H]1C[C@H](O[C@H]2[C@H](C)O[C@@H](O[C@@H]3/C(C)=C/C[C@@H]4C[C@@H](C[C@]5(C=C[C@H](C)[C@@H](C(C)C)O5)O4)OC(=O)[C@@H]4C=C(C)[C@@H](O)[C@H]5OC/C(=C\C=C\[C@@H]3C)[C@]54O)C[C@@H]2OC)O[C@@H](C)[C@@H]1O,75.2% (inactive)
19,CC(C)=CC1C(C(=O)OCN2C(=O)C3=C(CCCC3)C2=O)C1(C)C (stereo not given),85.9% (inactive)
20,CN/C(=N\[N+](=O)[O-])NCc1cnc(Cl)s1,112% (inactive)

# Same assay, conditions: 100 µM
row,SMILES,growth
1,COP(=S)(OC)Oc1nc(Cl)c(Cl)cc1Cl,106% (inactive)
2,CN(c1cc(NC(=O)c2ccc(F)cc2)ccn1)C1CCN(Cc2cccc(F)c2)CC1,9.07% (active)
3,CC(C)=CC1C(C(=O)OC(C#N)c2cccc(Oc3ccccc3)c2)C1(C)C (stereo not given),145% (inactive)
4,O=C(NC(=O)c1ccccc1Cl)Nc1ccc(OC(F)(F)F)cc1,112% (inactive)
5,COC(C)(C)CCCC(C)C/C=C/C(C)=C/C(=O)OC(C)C (stereo not given),105% (inactive)
6,CCC(CC)c1cccc(OC(=O)NC)c1.CCCC(C)c1cccc(OC(=O)NC)c1,147% (inactive)
7,N#Cc1nn(-c2c(Cl)cc(C(F)(F)F)cc2Cl)c(N)c1S(=O)C(F)(F)F (stereo not given),86.5% (inactive)
8,CN(C)CCn1c(Nc2cc(Cl)cc(C(F)(F)F)c2)nc2cnc(NC3CCCC3)cc21,124% (inactive)
9,C[C@@H]1O[C@@H](O[C@@H]2C=C3CC[C@@H]4[C@H](CC[C@]5(C)[C@@H](c6ccc(=O)oc6)CC[C@]45O)[C@@]3(C)CC2)[C@H](O)[C@H](O)[C@H]1O,82.8% (inactive)
10,CC(COc1ccc(Oc2ccccc2)cc1)Oc1ccccn1 (stereo not given),46.3% (inactive)
11,O=C(NC(=O)c1c(F)cccc1F)Nc1ccc(Cl)cc1,81% (inactive)
12,CC(C)(C#N)NC(=O)c1cc(Cl)cc(Cl)c1NC(=O)c1cc(Cl)nn1-c1ncccc1Cl,116% (inactive)
13,CCOCn1c(-c2ccc(Cl)cc2)c(C#N)c(Br)c1C(F)(F)F,6.93% (active)
14,CNC(=O)Oc1cccc2c1OC(C)(C)O2,129% (inactive)
15,Cc1c(COC(=O)[C@@H]2[C@H](C=C(Cl)C(F)(F)F)C2(C)C)cccc1-c1ccccc1,156% (inactive)
16,CC1(C)CNC(=NN=C(C=Cc2ccc(C(F)(F)F)cc2)C=Cc2ccc(C(F)(F)F)cc2)NC1,106% (inactive)
17,FC(F)(F)c1cc(Cl)cc(Nc2nc3cnc(OC4CCC4)cc3n2[C@@H]2CCNC2)c1,64% (inactive)
18,CC[C@H](C)[C@H]1O[C@]2(C=C[C@@H]1C)C[C@@H]1C[C@@H](C/C=C(\C)[C@@H](O[C@H]3C[C@H](OC)[C@@H](O[C@H]4C[C@H](OC)[C@@H](O)[C@H](C)O4)[C@H](C)O3)[C@@H](C)/C=C/C=C3\CO[C@@H]4[C@H](O)C(C)=C[C@@H](C(=O)O1)[C@]34O)O2.CO[C@H]1C[C@H](O[C@H]2[C@H](C)O[C@@H](O[C@@H]3/C(C)=C/C[C@@H]4C[C@@H](C[C@]5(C=C[C@H](C)[C@@H](C(C)C)O5)O4)OC(=O)[C@@H]4C=C(C)[C@@H](O)[C@H]5OC/C(=C\C=C\[C@@H]3C)[C@]54O)C[C@@H]2OC)O[C@@H](C)[C@@H]1O,55.6% (inactive)
19,CC(C)=CC1C(C(=O)OCN2C(=O)C3=C(CCCC3)C2=O)C1(C)C (stereo not given),127% (inactive)
20,CN/C(=N\[N+](=O)[O-])NCc1cnc(Cl)s1,127% (inactive)
